HT1080 IDH1KD tx: qHTS for induction of synthetic lethality in tumor cells producing 2HG: qHTS for the HT-1080-IDH1KD cell line; actives 2% (n = 360,000); HT-1080 IDH1 knockdown viability, ATP luminescence, 48 h; AID 686971, 2013; Potency, µM (series often up to 46.1 µM), inactives show at the highest dose activity, negative = toxicity, hits mostly cytotoxic;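 further: 0% = DMSO wells and -100% = cell-free medium wells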
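HT-1080-IDH1KD cells (IDH1 knocked down), 750/well in RPMI with 5% FBS, treated with compound 48 h at 37 degrees C. Viability by CellTiter-Glo luminescence, normalised to DMSO and no-cell wells; concentration-response curves classed.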
KB-3-1 tox: qHTS assay for MDR1-selective chemotherapeutics: Primary screen using the parental adenocarcinoma cell KB-3-1; KB-3-1 viability, CellTiter-Glo ATP luminescence, 72 h; Potency, µM (doses to about 46.1 µM), hits mostly cytotoxic; actives 1.4% (n = 400,000); AID 1347075, 2019; further: nearly all actives have a fitted effect of over 60% in size
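Cytotoxicity measured as CellTiter-Glo luminescence after 72 h at 37 C. Compound titrations were pinned onto drug-naive KB-3-1 parental adenocarcinoma cells grown in DMEM with 10% FBS, and normalized data fitted to concentration-response curves.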
HT1080-NT tox: qHTS for induction of synthetic lethality in tumor cells producing 2HG: qHTS for the HT-1080-NT fibrosarcoma cell line; actives 1.6% (n = 360,000); HT-1080-NT fibrosarcoma viability, CellTiter-Glo ATP luminescence, 48 h; Potency, µM (doses to about 46.1 µM), without a hit: top-dose activity, negative = less viability, most hits filed as cytotoxic;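 further: NT is the 2HG producing partner of a matched IDH1 knockdown line; 0% = DMSO-treated cells and -100% = media-only wells without cells; nearly all actives have a fitted effect of over 55% in size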
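A 48-hour cytotoxicity screen used HT-1080-NT cells plated 2 hours before compound delivery. ATP-based CellTiter-Glo luminescence measured viability, normalized to DMSO and no-cell controls.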
KB-V1 MDR tox: qHTS assay for MDR1-selective chemotherapeutics: Primary screen using the drug-selected MDR subline cells KB-V1; Potency, µM (top dose mostly 46.1 µM), hits mostly cytotoxic; actives 3.4% (n = 400,000); KB-V1 MDR cells viability, CellTiter-Glo, 72 h; further: nearly all actives have a fitted effect of over 60% in size
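In this primary screen, KB-V1 cells overexpressing P-gp are incubated with library compounds (lowest to highest concentration) for 72 h at 37 degrees C before a luminescent ATP viability read.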
An asterisk follows results filed as active; i = inactive; ? = inconclusive; . = no result given; [ ] = dose if it differs, or a comment. Hits are enriched below; roughly 5.7% of the tested compounds scored in any of these assays. The call rests on the fitted dose curve; in most records, active means well fitted curve in the direction sought with a large enough effect; inconclusive means small, poorly fitted or top-dose-only effect, or another doubt; inactive means no such curve, though single readings can be large; an effect the other way counts as inactive or inconclusive. Unless noted, on the % scale 0 is the no-effect control and ±100 the full control effect; potency means the concentration at half of the fitted maximal effect.

SMILES	HT1080 IDH1KD tx	KB-3-1 tox	HT1080-NT tox	KB-V1 MDR tox
CCCCCCCNC1=CC(=O)CC(c2ccccc2)C1 (stereo unspecified)	16µM*	7.3µM*	?	?
CCN1CCN(c2ncc(C(=O)Nc3ccccc3C(=O)OC)c3ccccc23)CC1	?	?	21µM*	?
CCCSc1nnc(NC(=O)Nc2ccc(C)cc2)s1	12%	i	10%	i
O=C(NCCN1CCN(C(=O)c2ccc(F)cc2)CC1)C(=O)NCc1ccccc1	6%	i	14%	i
CCCC(=O)N1CCN(c2ccc(NC(=O)c3cc4ccccc4o3)cc2Cl)CC1	21µM*	?	18µM*	?
CCN(Cc1ccccc1)C(=S)Nc1cc(C(=O)OC)ccc1C(=O)OC	3%	i	-7%	15µM*
Cc1noc(C)c1CSc1nc2sc(C)c(C)c2c(=O)n1-c1ccccc1	-15%	i	-8%	i
CCCCN(CC)CCCNC(=O)Nc1sc2nc3n(c(=O)c2c1C)CCC(C)CC3 (stereo unspecified)	.	i	.	i
COc1ccc(C(=O)/C=C2/C(=O)Nc3ccccc32)c(OC)c1	23µM*	?	18µM*	?
COc1ccc(S(=O)(=O)N2CCN(C(=O)NC3CCCCC3)CC2)cc1OC	-1%	i	-2%	16µM*
CN1CCN(C(=O)c2ccc(Cl)c(S(=O)(=O)N3CCCCC3)c2)CC1	-13%	i	0%	15µM*
Cc1cc(C(=O)CSc2nc3ccccc3c(=O)n2C)c(C)n1Cc1ccc2c(c1)OCO2	5.8µM*	?	1%	?
COc1ccc(CCN2C(=O)c3cccc4c(C(=O)N5CCCCC5)ccc(c34)C2=O)cc1OC	4%	i	2%	2.9µM*
COc1ccc(Nc2nc3ccccc3n3nnnc23)cc1	?	i	-7%	5.8µM*
COc1ccc(NC(=O)CC2C(=O)N(c3cccc(OC)c3)C(=O)N2Cc2ccc3c(c2)OCO3)cc1 (stereo unspecified)	.	i	.	i
CC(C)CCCCCCCCCCCCC(=O)NCC(=O)NC1C(C)OC(Nc2ncnc3nc[nH]c23)C(O)C1O (stereo unspecified)	0.12µM*	0.01µM*	1.8µM*	?
CN(C)CCNC(=O)C1Cc2c(-c3ccccc3Oc3ccccc3)ccnc2O1 (stereo unspecified)	23µM*	i	?	i
CCC(C)c1ccc(S(=O)(=O)N2CCN(C(C)C(=O)NC3CCCC3)CC2)cc1 (stereo unspecified)	-6%	i	-1%	5.8µM*
O=C(N/N=C/c1ccc2c(c1)OCO2)c1ccc2c(c1)OCCO2	23µM*	16µM*	?	i
COc1cc(/C=N\Nc2nncn2N)ccc1OC(C)=O	?	i	?	i
Cc1ccc(C(=O)NC2CCCc3ccccc32)cc1[N+](=O)[O-] (stereo unspecified)	13µM*	i	?	?
CCOC(=O)c1c(NC(C)=O)sc2c1CCC(C=O)=C2Sc1ccccc1	7.1µM*	i	14µM*	?
C=CCn1c(SCC)nc2ccccc2c1=O	.	i	.	i
CCOC(=O)c1ccc(NC(=O)CSc2nnc(CNC(=O)c3ccc(OC)cc3)n2CC)cc1	.	i	.	i
O=C(NCc1cccc(C(F)(F)F)c1)c1[nH]c(C(F)(F)F)nc1-c1ccccc1	?	i	?	?
SMILES	HT1080 IDH1KD tx	KB-3-1 tox	HT1080-NT tox	KB-V1 MDR tox
COc1ccc(Br)cc1C(=O)Nc1cccc(NC(=O)c2ccco2)c1	-10%	i	-18%	9.2µM*
COc1cccc(CNC(=O)CN2C(=O)N(c3cccc(Cl)c3)S(=O)(=O)c3ccccc32)c1OC	.	i	.	i
CCCCCCCn1c2c(c(=N)c3c1CCC3)CCCC2	7.3µM*	0.58µM*	9.2µM*	?
c1ccc(CNCCC(Cc2ccccc2)c2ccco2)cc1 (stereo unspecified)	16µM*	?	16µM*	?
c1ccc2oc(SCc3cn4ccccc4n3)nc2c1	?	i	?	?
COc1ccc(C=NNC(=S)Nc2ccc(F)cc2)cc1OC	-10%	i	-6%	i
CC(C)c1ccc(-c2noc(SCC(=O)N3CCCCC3C)n2)cc1 (stereo unspecified)	.	i	.	i
CC(CCc1ccccc1)NC(=O)COC(=O)c1ccc([N+](=O)[O-])cc1 (stereo unspecified)	-3%	i	9%	i
Cc1ccc(Nc2nc(NCC3CCCO3)nc(N)c2[N+](=O)[O-])cc1 (stereo unspecified)	-18%	i	-20%	21µM*
Cc1oc(C)c2c(=O)ccc3c(c12)OC(N)=C(C#N)C3c1ccc(F)cc1 (stereo unspecified)	10%	i	10%	i
CCOC(=O)c1ccc(N2C(=O)c3n[nH]c(-c4cccs4)c3C2c2ccc(OC)cc2OC)cc1 (stereo unspecified)	.	?	.	26µM*
COc1cccc(C(C)(O)c2nc(-c3ccc(S(C)(=O)=O)cc3)cs2)c1 (stereo unspecified)	-29%	18µM*	-17%	16µM*
CCOc1cc(C(=S)N2CCCCC2)ccc1OS(=O)(=O)c1ccc(Br)cc1	-1%	?	-21%	4.1µM*
CCCCCC[n+]1ccccc1/C=C/c1ccc(N(C)C)cc1	1.2µM*	?	7.3µM*	i
CC1Cc2ccccc2N1C(=O)c1cc2c(=O)n3ccccc3nc2n1C (stereo unspecified)	11%	?	-18%	5.8µM*
CCOC(=O)C1CCN(Cc2ccccc2C(F)(F)F)CC1	2%	i	3%	i
CC[n+]1c(/C=C/c2ccc(N(C)C)cc2)ccc2ccccc21	10µM*	?	10µM*	?
Cc1ccc(/C=C/C(=O)c2ccccc(=O)c2O)c(C)c1	18µM*	16µM*	21µM*	8.2µM*
N#C/C(=C\c1cc(Br)c(O)c(Br)c1)c1nc2ccccc2c(=O)[nH]1	.	i	.	i
COc1ccc(CN(C)C(=O)/C=C/c2ccc(S(=O)(=O)N3CCCCCC3)cc2)cc1	-7%	?	-11%	3.3µM*
CCOc1ccccc1NC(=O)C(=O)c1cc(C)n(-c2cccc(C)c2C)c1C	.	i	.	i

Screening results as filed in PubChem BioAssay.
